Laboratory results from PubChem BioAssay (Tox21).
The source made the active and inactive calls. Calls follow the shape of the full dose curve.

Experiment: G protein-coupled receptor (GPCR) small molecule agonists, calcium flux assay: HEK293 wild type cell line counter screen (AID 1920065)
Settings: HEK293 WT calcium flux, fluorescence, agonist mode; series mostly up to 57.6 µM; activation: at the top concentration
Excerpt: U.S. Tox21 Program National Center for Advancing Translational Sciences [NCATS] Division of Preclinical Innovation [DPI] U.S. Environmental Protection Agency [EPA] National Institutes of Environmental Health Sciences [NIEHS] National Toxicology Program [NTP] U.S. Food and Drug Administration [FDA] Assay overview: The increased intracellular calcium release that occurred upon G protein-coupled receptor (GPCR) activation led to the frequent use of calcium flux assays to detect GPCR activation. For the purpose of studying and screening compounds that may activate GPCR, receptor-overexpressing models were typically generated using Hek293 wild-type (WT) cells. In order to eliminate the compounds that may have induced calcium release for non-specific activation, a counter-assay utilizing calcium flux on Hek293 WT cells was performed. The data were formulated in order to serve as a control for any calcium flux detection utilizing Hek293 cells with either GPCR overexpression or gene modification. The procurement of Hek293 WT cells from ATCC. Fluorescence intensity can be utilized to determine the activation of the compound in a calcium flux assay. As a counter control, this cell line was utilized to screen the Tox21 10K compound library.
Assay Protocol Summary: Hek293 cells were dispensed at 1500cells/4uL/well in 1536-well black wall/clear bottom plates using a multidrop dispenser. After the assay plates were incubated at a 37 C/5% CO2 incubator for 18 hours, 4 uL of Calcium Dye Solution was added to each well. The plates were incubated at 37 C for 1 hour. For agonist mode, 23 nL of compounds dissolved in DMSO, positive control (ATP) or DMSO only was transferred to the assay plate by a pin tool station. The fluorescence intensity in the plates was measured using FDSS 7000EX kinetic plate reader with a filter set of Ex/Em=480/540 for 3 min at 1 sec intervals. Each test compound was measured at 15 concentrations and in triplicates.
% is scaled to controls: 0 for no effect and ±100 for the full control effect.

SMILES | Potency | activation
O=c1cc(-c2ccc(O)cc2)oc2cc(O)cc(O)c12 | inactive | –
Oc1ccc2c(c1)Cc1ccccc1-2 | – | -0.0361% (inactive)
CCC(=O)OCCOc1ccccc1 | – | 1.64% (inactive)
CC(C)N(C)C | – | 0.182% (inactive)
CCCCOC(=O)c1ccccc1 | – | -0.82% (inactive)
O=C(Oc1ccccc1)c1cccc(C(=O)Oc2ccccc2)c1 | – | -1.1% (inactive)
COc1cc(C(C)C)c2c(c1)S(=O)(=O)N(COc1cc(=O)n3cccc(OCCN4CCCCC4)c3n1)C2=O | – | 1.49% [at 11.8 µM] (inactive)
Oc1cccc(-c2c3nc(c(-c4cccc(O)c4)c4ccc([nH]4)c(-c4cccc(O)c4)c4nc(c(-c5cccc(O)c5)c5ccc2[nH]5)CC4)C=C3)c1 | – | 0.635% [at 26.5 µM] (inactive)
COc1cccc2sc(N)nc12 | – | 0.115% (inactive)
CC[N+](CC)(CC)CCOc1ccc(/C=C/c2ccccc2)cc1 | – | -0.495% [at 26.5 µM] (inactive)
Cc1cccc(C)c1NC(=O)C(C)N (stereo not given) | – | 0.592% [at 26.5 µM] (inactive)
Cc1ccc([N+](=O)[O-])cc1Cl | – | -0.25% (inactive)
O=C(O)Cc1ccc(OCCNC[C@H](O)c2ccccc2)cc1 | – | 0.0522% [at 26.5 µM] (inactive)
O=c1cc(O)c(Cl)c[nH]1 | – | -0.156% [at 26.5 µM] (inactive)
O=C(CCCN1CC=C(n2c(=O)[nH]c3ccccc32)CC1)c1ccc(F)cc1 | – | -1.56% [at 26.5 µM] (inactive)
C1CCOC1 | – | -0.751% (inactive)
CNC(=S)NC | – | 0.219% (inactive)
CCCCC/C(=C\c1ccccc1)CO | – | -2.3% (inactive)
CCCc1ncc(C[n+]2ccccc2C)c(N)n1 | – | -0.318% [at 26.5 µM] (inactive)
Cc1nn(C)c(Oc2ccccc2)c1/C=N/OCc1ccc(C(=O)OC(C)(C)C)cc1 | – | 0.223% (inactive)

SMILES | Potency | activation
CCN(CC)c1ccc(C(=C2C=CC(=[N+](CC)CC)C=C2)c2cc(S(=O)(=O)O)ccc2S(=O)(=O)[O-])cc1 | – | -0.0297% [at 26.5 µM] (inactive)
c1csc(SSc2cccs2)c1 | – | 1.16% (inactive)
Clc1nc2ccccc2nc1Cl | – | 0.342% (inactive)
CC(C)C[C@H]1C(=O)N2CCC[C@H]2[C@]2(O)O[C@](NC(=O)[C@@H]3C=C4c5cccc6[nH]c(Br)c(c56)C[C@H]4N(C)C3)(C(C)C)C(=O)N12 | – | 0.0021% [at 26.5 µM] (inactive)
CN1CCN(CCCN2c3ccccc3Sc3ccc(S(=O)(=O)N(C)C)cc32)CC1 | – | 1.19% [at 26.5 µM] (inactive)
O=S(=O)(O)c1cc(Cl)c(Cl)cc1Cl | – | -0.134% (inactive)
O=C(O)c1ccccc1Nc1cc(Cl)ccc1C(=O)O | – | -0.251% [at 11.8 µM] (inactive)
CC(C)NCC(O)COc1ccc(CCOCC2CC2)cc1 (stereo not given) | – | 1.04% [at 26.5 µM] (inactive)
CC(C)(C)c1cc(CCC(=O)OCC(COC(=O)CCc2cc(C(C)(C)C)c(O)c(C(C)(C)C)c2)(COC(=O)CCc2cc(C(C)(C)C)c(O)c(C(C)(C)C)c2)COC(=O)CCc2cc(C(C)(C)C)c(O)c(C(C)(C)C)c2)cc(C(C)(C)C)c1O | – | -1.13% [at 26.5 µM] (inactive)
CCC(C)O (stereo not given) | – | -0.0248% (inactive)
CC(CN(CCN(CC(C)OCCO)CC(C)OCCO)CC(C)OCCO)OCCO (stereo not given) | – | -0.309% (inactive)
COc1cc([C@@H]2c3cc4c(cc3[C@@H](O[C@@H]3O[C@@H]5CO[C@@H](C)O[C@H]5[C@H](O)[C@H]3O)[C@H]3COC(=O)[C@H]23)OCO4)cc(OC)c1O | – | 0.203% (inactive)
CCCCCCCCCCCCCCCCCCNC(=O)OC1CCN(C(=O)OC[C@H](COC(=O)N(Cc2cccc[n+]2CC)C(=O)c2ccccc2OC)OC)CC1 | – | 2.48% [at 26.5 µM] (inactive)
Nc1ccc2ccccc2c1S(=O)(=O)O | – | 0.105% (inactive)
O=S(=O)(Oc1ccc(Cl)cc1)c1ccccc1 | – | -2.15% (inactive)
CCCCCCCCCCCCCCCCN(C)C | – | -0.794% [at 5.23 µM] (inactive)
CC(=O)c1ccc2c(c1)[C@H](NC(=O)c1ccc(F)cc1)[C@@H](O)C(C)(C)O2 | – | -0.587% (inactive)
Oc1ccc(Cl)cc1C1CCCC1 | – | -0.83% (inactive)
CCCc1ccccc1O | – | -1.57% (inactive)
Nc1ccc(-c2ccc(F)cc2)cc1 | – | -0.966% (inactive)
